Here are results for 33 compounds from the supplement of paper PMC10811239.

This assay has as its system LEGO organoid PTN (PTEN-/-; TP53-/-; NF1-/-). The experiment in a line: bioluminescence (viable cell) signal fold change after vs before treatment, normalised to DMSO (ratio); higher = more tumour cell growth / less inhibition. The following applies: 10 µM; treatment time 6 days. The procedure: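 Luc2-labelled iPSC-derived glioblastoma-like organoids (LEGOs, genotypes PT = PTEN-/-;TP53-/-, PTCC = plus CDKN2A/B-/-, PTN = plus NF1-/-) were treated with 10 uM drug for 6 days (applied every other day) at 37 C. Bioluminescence imaging was done before treatment and 2 days after the last dose. BLI signals were normalised to the DMSO control on the same day and then to the pre-treatment signal (N=3).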
Regarding `NCC[C@H](O)C(=O)N[C@@H]1C[C@H](N)[C@@H](O[C@H]2O[C@H](CN)[C@@H](O)[C@H](O)[C@H]2O)[C@H](O)[C@H]1O[C@H]1O[C@H](CO)[C@@H](O)[C@H](N)[C@H]1O.O=S(=O)(O)O.O=S(=O)(O)O` [Amikacin disulfate], the bioluminescence stood at 0.614.

Take `Cl.Clc1cccc(Cl)c1NC1=NCCN1` [Clonidine hydrochloride]: the bioluminescence worked out at 0.76.

On to `C[C@H](C(=O)O)c1cccc(C(=O)c2ccccc2)c1` [(S)-(+)-Ketoprofen], for which the bioluminescence stood at 0.728.

For `CNCCCN1c2ccccc2CCc2ccccc21.Cl` [Desipramine hydrochloride], the bioluminescence stood at 1.22.

Take `CN(C/C=C/C#CC(C)(C)C)Cc1cccc2ccccc12` [Terbinafine]: the bioluminescence was 2.32.

Turning to `Cc1nc2n(c(=O)c1CCN1CCC(c3noc4cc(F)ccc34)CC1)CCCC2O` (stereo not drawn) [Paliperidone], the bioluminescence is 0.593.

In the case of `C[C@@H]1CCN(C(=O)CC#N)C[C@@H]1N(C)c1ncnc2[nH]ccc12` [Tofacitinib], the bioluminescence came to 1.19.

Turning to `O=C1CCC(N2C(=O)c3ccccc3C2=O)C(=O)N1` (stereo not drawn) [Thalidomide], the bioluminescence amounted to 1.38.

Take `Cl.OC(CCN1CCCC1)(c1ccccc1)C1CCCCC1` (stereo not drawn) [Procyclidine hydrochloride]: the bioluminescence stood at 0.656.

`C[C@]12CC[C@@H]3c4ccc(O)cc4CC[C@H]3[C@@H]1CC[C@@H]2O` [Estradiol]: the bioluminescence was 1.18.

On to `Nc1nc2c(ncn2COC(CO)CO)c(=O)[nH]1` [Ganciclovir], for which the bioluminescence came to 2.38.

With `NC(=O)c1cnccn1` [Pyrazinamide], the bioluminescence was determined as 1.72.

As for `O=C1Nc2ccc(Cl)cc2[C@@](C#CC2CC2)(C(F)(F)F)O1` [Efavirenz], the bioluminescence was determined as 0.908.

`C[C@@H](O[C@H]1OCCN(Cc2nc(=O)[nH][nH]2)[C@H]1c1ccc(F)cc1)c1cc(C(F)(F)F)cc(C(F)(F)F)c1` [Aprepitant]: the bioluminescence is 1.21.

In the case of `Clc1ccc2c(c1)C(N1CCNCC1)=Nc1ccccc1O2` [Amoxapine], the bioluminescence turned out to be 0.981.

For the compound `CC(=O)O.Cc1c(-c2ccc(O)cc2)n(Cc2ccc(OCCN3CCCCCC3)cc2)c2ccc(O)cc12` [Bazedoxifene acetate], the bioluminescence came to 0.0363.

As for `CNCCCC1c2ccccc2C=Cc2ccccc21.Cl` [Protriptyline hydrochloride], the bioluminescence worked out at 1.14.

On to `FC(F)(F)c1ccc(CNc2ccc(Cc3c[nH]c4ncc(Cl)cc34)cn2)cn1` [Pexidartinib], for which the bioluminescence is 0.351.

Turning to `CSc1ccc2c(c1)N(CCC1CCCCN1C)c1ccccc1S2.Cl` (stereo not drawn) [Thioridazine hydrochloride], the bioluminescence was found to be 1.56.

With `Cc1ncc([N+](=O)[O-])n1CCO` [Metronidazole], the bioluminescence was found to be 1.56.

Take `O=C([O-])CCCc1ccccc1.[Na+]` [Sodium Phenylbutyrate]: the bioluminescence was determined as 3.02.

Regarding `CCCCCOC(=O)Nc1nc(=O)n([C@@H]2O[C@H](C)[C@@H](O)[C@H]2O)cc1F` [Capecitabine], the bioluminescence was 6.04.

In the case of `O.O.O.O.[Li][O]C(=O)CC(O)(CC(=O)[O][Li])C(=O)[O][Li]` [Lithium citrate tetrahydrate], the bioluminescence worked out at 1.25.

`Cc1[nH]c(=O)c(C#N)cc1-c1ccncc1` [Milrinone]: the bioluminescence amounted to 1.34.

With `O=C(CCCN1CCC(O)(c2ccc(Cl)cc2)CC1)c1ccc(F)cc1` [Haloperidol], the bioluminescence was 0.771.

On to `CC(C)Nc1cccnc1N1CCN(C(=O)c2cc3cc(NS(C)(=O)=O)ccc3[nH]2)CC1.CS(=O)(=O)O` [Delavirdine mesylate], for which the bioluminescence was 1.76.

On to `CN[C@H]1CC[C@@H](c2ccc(Cl)c(Cl)c2)c2ccccc21.Cl` [Sertraline hydrochloride], for which the bioluminescence stood at 1.32.

Consider `N[C@@H](CC(=O)O)C(=O)O` [L-Aspartic acid], for which the bioluminescence stood at 0.451.

With `Cc1ccc(Nc2nccc(N(C)c3ccc4c(C)n(C)nc4c3)n2)cc1S(N)(=O)=O` [Pazopanib], the bioluminescence was 0.583.

Take `Nc1ncn([C@H]2C[C@H](O)[C@@H](CO)O2)c(=O)n1` [Decitabine]: the bioluminescence came out at 1.09.

In the case of `Cc1ccnc2c1NC(=O)c1cccnc1N2C1CC1` [Nevirapine], the bioluminescence worked out at 1.73.

Consider `CO[C@H]1C(=O)[C@]2(C)[C@@H](OC)C[C@H]3OC[C@@]3(OC(C)=O)[C@H]2[C@H](OC(=O)c2ccccc2)[C@]2(O)C[C@H](OC(=O)[C@H](O)[C@@H](NC(=O)OC(C)(C)C)c3ccccc3)C(C)=C1C2(C)C` [Cabazitaxel], for which the bioluminescence was 0.429.

As for `Nc1nc(=O)n([C@@H]2CS[C@H](CO)O2)cc1F` [Emtricitabine], the bioluminescence worked out at 0.495.
